According to PubChem BioAssay (NCATS):
Results filed as inconclusive are left out. Calls of active or inactive are those of the source. The call rests on the fitted dose curve; in most records, active means well fitted inhibition curve with a large enough effect; inconclusive means small, poorly fitted or top-dose-only effect; inactive means flat fitted curve, though single readings scatter.

Experiments:
TAB109 = test: qHTS profiling for inhibitors of Plasmodium falciparum proliferation (AID 504749);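 further: 0% = DMSO vehicle and full inhibition = artemisinin control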; details: P. falciparum in erythrocytes, SYBR Green DNA, 72 h; series mostly up to 28.7 µM
Method in brief: (§1)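 In a 72 h erythrocytic culture (37 C, humidified, 5% CO2) at 2.5% hematocrit and 0.3% starting parasitemia, compounds were tested; SYBR Green I in detergent lysis buffer stained parasite DNA overnight.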

TAB113 = test: as above; details: P. falciparum in erythrocytes, SYBR Green DNA, 72 h; series mostly up to 28.7 µM
Method in brief: as §1

W2 = test: as above; details: P. falciparum in erythrocytes, SYBR Green DNA, 72 h; series mostly up to 28.7 µM
Method in brief: as §1

CRL-7250 = normal cell line; test: Cytotoxic Profiling of Annotated Libraries Using Quantitative High-Throughput Screening (AID 1296008); details: Five cell lines viability, CellTiter-Glo ATP luminescence, 48-72 h; active compounds read low; on max response: on the % scale 0 is the no-effect control and ±100 the full control effect
Method in brief: (§2)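 Cytotoxicity was measured as CellTiter-Glo ATP luminescence, read after 10 min at room temperature. Compound treatment of the cells lasted 48 or 72 hr at 37 degrees Celsius in a qHTS format.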

HEK293 = test: as above; details: Five cell lines viability, CellTiter-Glo ATP luminescence, 48-72 h; active compounds read low
Method in brief: as §2

HaCat = test: as above; details: Five cell lines viability, CellTiter-Glo ATP luminescence, 48-72 h; active compounds read low
Method in brief: as §2

KB-3-1 = test: as above; details: Five cell lines viability, CellTiter-Glo ATP luminescence, 48-72 h, active compounds read low
Method in brief: as §2

NIH3T3 = test: as above; details: Five cell lines viability, CellTiter-Glo ATP luminescence, 48-72 h; active compounds read low
Method in brief: as §2

TAB165 = test: qHTS profiling for inhibitors of Plasmodium falciparum proliferation (AID 504749);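 further: 0% = DMSO vehicle and full inhibition = artemisinin control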; details: P. falciparum in erythrocytes, SYBR Green DNA, 72 h; series mostly up to 28.7 µM
Method in brief: as §1
Further: nearly all actives have a fitted effect of over 60% in size.

NC(=O)CCCCC1CCSS1 (stereo not given)
inactive: Potency (TAB109) | Potency (TAB113) | Potency (W2) | max response (CRL-7250) -9.01% | max response (HEK293) 2.03% | max response (HaCat) -1.45% | max response (KB-3-1) -12.5% | max response (NIH3T3) -6.71%

CNCc1ccccc1
inactive: Potency (TAB109) | Potency (TAB113) | Potency (TAB165) | Potency (W2) | max response (CRL-7250) 4.71% | outcome (HEK293) | max response (HaCat) -18.5% | max response (KB-3-1) -4.93% | max response (NIH3T3) 1.15%

CCOc1ccc(C(=O)OCCN(CC)CC)cc1
inactive: Potency (TAB109) | Potency (TAB113) | Potency (TAB165) | Potency (W2) | max response (CRL-7250) -0.597% | max response (HEK293) 1.58% | max response (HaCat) -25.1% | max response (KB-3-1) -3.59% | max response (NIH3T3) -1.32%

O=C(O)CNC(=O)c1ccccc1I
inactive: Potency (TAB109) | Potency (TAB113) | Potency (TAB165) | Potency (W2) | max response (CRL-7250) 4.72% | max response (HEK293) -1.69% | max response (HaCat) -16.3% | max response (KB-3-1) 7.37% | outcome (NIH3T3)

CC(=O)Nc1ccc(C(=O)O)cc1
inactive: Potency (TAB109) | Potency (TAB113) | Potency (TAB165) | Potency (W2) | max response (CRL-7250) -0.409% | outcome (HEK293) | max response (HaCat) 3.25% | max response (KB-3-1) -6.78% | max response (NIH3T3) -2.27%

CCCCCCCC(=O)OCC(O)CO (stereo not given)
inactive: Potency (TAB109) | Potency (TAB113) | Potency (TAB165) | Potency (W2) | max response (CRL-7250) -18.7% | max response (HEK293) -8.91% | max response (HaCat) -12% | max response (KB-3-1) -2.18% | max response (NIH3T3) -10.3%

Nc1ncnc(Nc2ccccc2)n1
inactive: Potency (TAB109) | Potency (TAB113) | Potency (TAB165) | Potency (W2) | max response (CRL-7250) -1.48% | max response (HEK293) -7.91% | max response (HaCat) 0.531% | max response (KB-3-1) 3.24% | outcome (NIH3T3)

Nc1ccc(C(=O)Oc2ccccc2)c(O)c1
inactive: Potency (TAB109) | Potency (TAB113) | Potency (TAB165) | Potency (W2) | max response (CRL-7250) 2.06% | max response (HEK293) 0.228% | max response (HaCat) -1.24% | max response (KB-3-1) -4.49% | outcome (NIH3T3)

CC(=O)Nc1ccc(OCCOCCOc2ccc(NC(C)=O)cc2)cc1
inactive: Potency (TAB109) | Potency (TAB113) | Potency (TAB165) | Potency (W2) | max response (CRL-7250) 0.416% | outcome (HEK293) | max response (HaCat) 3.25% | max response (KB-3-1) -2.03% | max response (NIH3T3) 4.13%

NC(=O)NS(=O)(=O)c1ccc(N)cc1
inactive: Potency (TAB109) | Potency (TAB113) | Potency (TAB165) | Potency (W2) | max response (CRL-7250) -2.79% | max response (HEK293) -4.98% | max response (HaCat) 2.87% | max response (KB-3-1) 0.448% | outcome (NIH3T3)

CCN(CC)S(=O)(=O)c1ccc(C(=O)O)cc1
inactive: Potency (TAB109) | Potency (TAB113) | Potency (TAB165) | Potency (W2) | max response (CRL-7250) -2.94% | outcome (HEK293) | max response (HaCat) 1.67% | max response (KB-3-1) 7.96% | max response (NIH3T3) -6.52%

C[C@@H]1O[C@@H](OC[C@H]2O[C@@H](Oc3c(-c4ccc(O)c(O)c4)oc4cc(O)cc(O)c4c3=O)[C@H](O)[C@@H](O)[C@@H]2O)[C@H](O)[C@H](O)[C@H]1O
inactive: Potency (TAB109) | Potency (TAB113) | Potency (TAB165) | Potency (W2) | max response (CRL-7250) -4.29% | outcome (HEK293) | max response (HaCat) 2.78% | max response (KB-3-1) 16.6% | max response (NIH3T3) -8.53%

O=C(O)CCCc1ccccc1
inactive: Potency (TAB109) | Potency (TAB113) | Potency (TAB165) | Potency (W2) | max response (CRL-7250) 1.18% | outcome (HEK293) | max response (HaCat) 2.59% | max response (KB-3-1) 18.7% | max response (NIH3T3) -2.38%

Cc1c(I)c(=O)n(-c2ccccc2)n1C
inactive: Potency (TAB109) | Potency (TAB113) | Potency (TAB165) | Potency (W2) | max response (CRL-7250) 1.27% | max response (HEK293) -2.1% | max response (HaCat) -20.9% | max response (KB-3-1) 2.22% | outcome (NIH3T3)

CC(O)CCCCn1c(=O)c2c(ncn2C)n(C)c1=O (stereo not given)
inactive: Potency (TAB109) | Potency (TAB113) | Potency (TAB165) | Potency (W2) | max response (CRL-7250) 2.98% | max response (HEK293) 0.321% | max response (HaCat) -6.07% | max response (KB-3-1) -8.11% | max response (NIH3T3) 4.47%

CC(C(=O)O)c1ccc2c(c1)Cc1cccnc1O2 (stereo not given)
inactive: Potency (TAB109) | Potency (TAB113) | Potency (TAB165) | Potency (W2) | max response (CRL-7250) -6.8% | outcome (HEK293) | max response (HaCat) -5.6% | max response (KB-3-1) -7.45% | max response (NIH3T3) -7.1%

CCCC(O)C(CC)CO (stereo not given)
inactive: Potency (TAB109) | Potency (TAB113) | Potency (TAB165) | Potency (W2) | max response (CRL-7250) -3.08% | max response (HEK293) -1.45% | max response (HaCat) -9.38% | max response (KB-3-1) 9.23% | outcome (NIH3T3)

CCCOC(=O)c1ccc(N)cc1
inactive: Potency (TAB109) | Potency (TAB113) | Potency (TAB165) | Potency (W2) | outcome (CRL-7250) | outcome (HEK293) | max response (HaCat) -1.1% | max response (KB-3-1) 1.99% | max response (NIH3T3) -2.69%

COc1ccc(O)cc1
inactive: Potency (TAB109) | Potency (TAB113) | Potency (TAB165) | Potency (W2) | max response (CRL-7250) -3.8% | outcome (HEK293) | max response (HaCat) -9.9% | max response (KB-3-1) -0.988% | max response (NIH3T3) -13.1%
